Screens from PubChem BioAssay.
Sampled rows, rich in hits. Any-hit rate of the full collection: about 2.4%.
FEN1 inhibitor: human FEN1 inhibition; Recombinant FEN1 flap cleavage, fluorescence, 15 min; Potency, µM (titrated, usually from 114 µM), inactives show at the highest dose activity change, negative = inhibition, usual class: inhibitors; actives 0.35% (n = 390,000); further: on the % scale 0 is the no-effect control and ±100 the full control effect; nearly all actives have a fitted effect of over 65% in size
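In this screen, 50 nM flap DNA substrate was added to 10 nM FEN1 pretreated with compound for 15 min at room temperature; cleavage was followed with reads at 0 and 15 min, and Hill fitting gave concentration–response parameters.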
POLB inh: DNA polymerase beta (human) inhibition | P06746 | Pol beta primer extension/strand displacement, fluorescence kinetic | Potency, µM (titrated, usually from 114 µM), inactives show at the highest dose activity change, negative = inhibition, hits mostly inhibitors | actives 1.3% (n = 340,000); further: on the % scale 0 is the no-effect control and ±100 the full control effect
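Pol beta (10 nM) and compounds were preincubated 15 min at room temperature, then 50 nM substrate (final) started primer extension/strand displacement. Reads were taken at 0 and 10 min; concentration-response data were fitted to a four-parameter Hill equation.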
WRN inhibitor: WRN helicase (human) inhibition. Q14191. Potency, µM (series often up to 114 µM), inactives show at the highest dose activity change, negative = inhibition, usual class: inhibitors. actives 0.46% (n = 360,000). WRN helicase unwinding, fluorescent forked duplex, kinetic; further: on the % scale 0 is the no-effect control and ±100 the full control effect; nearly all actives have a fitted effect of over 55% in size
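Fluorescence dequenching readout, ex 525 nm/em 598 nm, kinetic mode: forked duplex DNA (100 nM final) with adjacent fluorophore and quencher unwound by WRN (20 nM final) with 2 mM ATP. Compound preincubation 15 min, room temperature.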
POLK inh: inhibitors of human DNA polymerase kappa. Q9UBT6. purified Pol kappa, fluorescent DNA synthesis assay, 10 min. Potency, µM (top dose mostly 107 µM), for inactives: at the highest dose activity, negative = inhibition, hits mostly inhibitors. actives 0.53% (n = 400,000). AID 588579; further: on the % scale 0 is the no-effect control and ±100 the full control effect
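Fluorescent qHTS in 1536-well format: enzyme (10 nM) and compound sat 15 min at room temperature before 50 nM substrate (final) was added. Signal taken at 0 and 10 min; no-enzyme buffer wells were negative controls.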
POLI inh: DNA polymerase iota (human) inhibition. Pol iota fluorescent replication assay, 10 min. Potency, µM (titrated, usually from 115 µM), without a hit: at the highest dose activity, negative = inhibition, actives largely listed as inhibitors. actives 1% (n = 390,000)
Target sequence (Q9UNA4 whole entry, looked up): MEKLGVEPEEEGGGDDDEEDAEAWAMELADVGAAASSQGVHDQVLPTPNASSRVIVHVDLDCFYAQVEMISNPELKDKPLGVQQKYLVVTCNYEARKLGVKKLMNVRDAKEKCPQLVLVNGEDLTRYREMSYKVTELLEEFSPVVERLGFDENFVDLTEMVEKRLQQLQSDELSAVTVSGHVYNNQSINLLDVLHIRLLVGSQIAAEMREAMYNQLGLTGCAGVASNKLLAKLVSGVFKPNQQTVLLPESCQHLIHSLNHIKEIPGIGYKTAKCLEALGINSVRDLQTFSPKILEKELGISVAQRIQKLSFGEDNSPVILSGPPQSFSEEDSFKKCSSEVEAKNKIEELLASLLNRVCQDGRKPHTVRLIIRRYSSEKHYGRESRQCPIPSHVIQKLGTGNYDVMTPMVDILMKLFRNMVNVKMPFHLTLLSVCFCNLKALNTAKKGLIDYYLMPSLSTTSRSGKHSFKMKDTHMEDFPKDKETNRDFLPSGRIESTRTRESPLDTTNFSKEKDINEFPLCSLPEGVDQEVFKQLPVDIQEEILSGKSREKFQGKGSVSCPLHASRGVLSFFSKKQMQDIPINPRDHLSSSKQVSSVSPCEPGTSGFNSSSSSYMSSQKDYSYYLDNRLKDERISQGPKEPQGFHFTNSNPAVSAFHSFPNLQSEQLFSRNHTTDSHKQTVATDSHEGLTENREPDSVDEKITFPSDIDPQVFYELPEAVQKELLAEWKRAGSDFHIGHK
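Pol iota at 10 nM preincubated 15 min with compounds at room temperature; reaction started with fluorescent substrate, 50 nM final. Fluorescence read kinetically at 0 and 10 min; buffer-only wells as negative control.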
Pol eta inh: blocks human DNA polymerase eta activity; Q9Y253; recombinant Pol eta, fluorescent DNA replication assay; Potency, µM (titrated, usually from 114 µM), inactives show at the highest dose activity change, negative = inhibition, actives largely listed as inhibitors; actives 1.2% (n = 390,000); further: on the % scale 0 is the no-effect control and ±100 the full control effect
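Pol eta at 10 nM preincubated with compounds 15 min at room temperature; reaction started with fluorescent substrate (50 nM final) and read kinetically at 0 and 10 min.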
Starred values were filed as active, the others as inactive; ? = inconclusive; / = not tested or not shown; ! = not confirmed by another sample; [ ] = dose if it differs, or a comment. The call rests on the fitted dose curve; in most records, active means well fitted curve in the direction sought with a large enough effect; inconclusive means small, poorly fitted or top-dose-only effect, or another doubt; inactive means no such curve, though single readings can be large; an effect the other way counts as inactive or inconclusive. Potency means the concentration at half of the fitted maximal effect.

SMILES	FEN1 inhibitor	POLB inh	WRN inhibitor	POLK inh	POLI inh	Pol eta inh
CCc1cccc2sc(N(CCCN3CCOCC3)C(=O)CS(=O)(=O)c3ccccc3)nc12	-33.5%	/	-29.5%	-38.5%	89.1µM*	-26.8%
O=C(NNS(=O)(=O)c1cccc(Cl)c1)c1cc(-c2ccc(F)cc2)nc2ccccc12	-5.3%	50.1µM*	-14.8%	-17.3%	?	?
CCCCn1c(=N)c(S(=O)(=O)c2ccc(Cl)cc2)cc2c(=O)n3cccc(C)c3nc21	15.3%	-1.6%	/	-14.4%	14.2%	-18.9%
CCCCCc1c2c(cc(O)c1C(=O)O)OC(=O)c1c(cc(OC)cc1C(=O)CCCC)O2	-21.9%	50.1µM*	?	?	?	79.4µM*
CC(=O)OCOC(=O)CNc1ccccc1OCCOc1ccccc1NCC(=O)OCOC(C)=O	/	/	/	-13.6%[12 µM]	/	/
Cc1ccc(C)n1-c1ccc(C(=O)O)cc1	/	3.16µM*	/	/	/	/
C[N+]12CCCC[C@@H]1CCC(=C(c1cccs1)c1cccs1)C2 (stereo partly drawn)	/	/	/	1.7%[19.4 µM]	/	/
COC(=O)CCC(=O)OC1(C)C(=O)C=C2C=C(C3CC3)N(Cc3ccc(OC)cc3)C=C2C1=O (stereo not drawn)	-10.3%	1.6%	-5.7%	-15.0%	17.8µM*	10.2%
COc1ccc(-c2nnc(SCC(=O)Nc3c(C)cccc3C)nc2-c2ccc(OC)cc2)cc1	-11.1%	-13.3%	/	-13.4%	-21.7%	-19.8%
COc1ccc(-c2nc3c(c(SCC(=O)N4CCOCC4)n2)Cc2c(CO)cnc(C)c2O3)cc1	10.9%	16.5%	-0.5%	-8.4%	3.9%	-2.2%
CCN(CC)c1ccc2cc(-c3nnc(-c4ccncc4)o3)c(=O)oc2c1	5.8%	-13.6%	-3.3%	-0.5%	-13.0%[58.9 µM]	-2.8%
Cc1ccc2c(=O)c(C(=O)c3ccc(F)cc3)cn(CC(=O)NCc3ccco3)c2n1	-10.2%	?	-7.3%	?	?	?
CCOC(=O)c1c(C)[nH]c(C)c1S(=O)(=O)N1CCC(C(=O)NCc2ccc(F)cc2)CC1	20.4%	-6.7%	/	-8.8%	-0.9%	-3.9%
COc1ccccc1CNC(=O)C1CCN(S(=O)(=O)c2ccc3nc4c(c(C(=O)O)c3c2)CCCC4)CC1	-9.7%	-23.8%	-18.0%[11.6 µM]	-26.3%	79.4µM*	?
Cc1ccc(NC(=O)CN2C(=O)COc3ccc(S(=O)(=O)N4CCCCCC4)cc32)cc1Cl	41.8%	23.2%	/	2.4%	1.1%	-18.5%
COC(=O)NNC(=O)COc1ccc(Br)c(C)c1	7.7%	-4.7%	0.7%	-23.8%	23.9%	-18.1%
C[N+]1(CC(=O)c2ccc(Br)cc2)CCOCC1	5.3%	/	/	7.4%	22.7%	/
CCc1ccc(N2C(=O)CC(N(CC3CCCO3)C(=O)/C=C/C(=O)O)C2=O)cc1 (stereo not drawn)	8.6%	44.7µM*	-10.1%	-15.4%	-3.2%	?
COC(=O)c1sc(-c2ccccc2)cc1NC(=O)Nc1ccc(Cl)cc1	-27.3%	27.9%	/	0.2%	-5.6%	-6.7%
O=C(/C=C/c1ccco1)NCc1ccc2c(c1)OCO2	0.3%	20µM*	-1.6%	-1.3%	5.9%	-6.9%
COc1ccc(S(=O)(=O)N2CCCCC2)cc1NC(=O)CCc1nc2ccccc2c(=O)[nH]1	0.0%	/	8.1%	2.2%	-9.9%	-11.3%
Nc1ncnc2oc(-c3ccoc3)c(-c3ccco3)c12	17.8µM*	/	/	20µM*	11.2µM*	/
C#CCOCCOCCOCCNc1nc(N2CCN(C(=O)[C@H](CCCCN)n3cc(CN)nn3)CC2)nc(N2CCN(C(=O)[C@H](CCCCN)n3cc([C@@H](N)CC(N)=O)nn3)CC2)n1	-15.9%	/	-13.6%	8.7%	8.91µM*	-8.4%
O=[N+]([O-])c1ccc(O)c(-c2nn[nH]n2)c1	0.5%	0.1%	79.4µM*	-8.9%	?	-10.9%
Cn1nnnc1SCC1=C(C(=O)O)N2C(=O)[C@@H](NC(=O)[C@@H](O)c3ccccc3)[C@@H]2SC1	/	/	/	-15.8%[12 µM]	/	/
SMILES	FEN1 inhibitor	POLB inh	WRN inhibitor	POLK inh	POLI inh	Pol eta inh
O=C(Oc1coc(CSc2nnc(NC(=O)C3CC3)s2)cc1=O)c1c(F)cccc1F	-20.3%	20µM*	-17.4%	-42.7%	?	?
Cc1ccc(NS(=O)(=O)c2ccc(/C=C/C(=O)O)cc2)cc1Cl	-1.8%	-7.0%	-19.5%	-17.8%	104.4%	-16.3%
CCc1cc(=O)oc2cc(C)c(CN3CCCC(C)C3)c(O)c12 (stereo not drawn)	50.1µM*	3.16µM*	35.5µM*	10µM*	3.55µM*	35.5µM*
O=C(O)c1cc(N/N=C/c2ccc(OCc3ccccc3)cc2)ccc1Cl	7.7%	50.1µM*	-14.1%	-19.0%	106.7%	-17.3%
Cc1ccc(-c2nc(=Nc3c(C)cc(C)cc3C)sn2-c2ccccc2)cc1	-20.7%	/	/	-12.5%	8.4%	/
COc1cccc(Cn2c(=O)n(Cc3ccccc3)c(=O)c3c2c2cc(OC)ccc2n3C)c1	1.6%	14.2%	/	-12.2%	9.5%	-13.0%
COc1cccc(C(C[N+](=O)[O-])c2c(C)[nH]n(-c3ccccc3)c2=O)c1 (stereo not drawn)	-9.1%	26.9%	-26.2%	-4.0%	2.51µM*	-11.0%
Oc1ccc(/C=N/Nc2nc(-c3cccnc3)nc3ccccc23)c(O)c1	-33.1%	?	-30.8%	-10.0%	?	-2.8%
Nc1scc2c(C(=O)N/N=C/c3ccc(Cl)cc3)nn(-c3ccccc3)c(=O)c12	-0.3%	22.9%	-8.3%[57.1 µM]	?	6.31µM*	-5.4%
COCCNC(=O)Cn1c(=O)c2cccn2c2ccc(F)cc21	-23.1%	-20.6%	/	-9.8%	-7.6%	2.4%
CCCn1nc(C(=O)Nc2ccc(S(=O)(=O)Nc3ncccn3)cc2)c2ccccc2c1=O	14.1%	1.2%	-16.3%	-24.2%	?	50.1µM*
CC1=C(C(=O)Nc2ccc(C)cc2C)C(c2ccccc2F)n2nc(SCC(=O)c3ccc(C)cc3)nc2N1 (stereo not drawn)	11.4%	-16.8%	/	-10.2%[60.1 µM]	23.1%	-3.9%
CCOC(=O)N1CCN(c2cc(NCCC(=O)O)c3c4c(onc24)-c2ccccc2C3=O)CC1	?	25.1µM*	-19.3%[57.1 µM]	17.8µM*	?	3.16µM*
COc1ccc(Cc2nc3ccc(S(=O)(=O)N4CCOCC4)cc3[nH]2)cc1	-11.0%	23.5%	-4.5%	-7.7%	79.4µM*	-1.1%
COc1cccc(NC(=O)Nc2cc(-c3cn4cccnc4n3)ccc2C)c1	-2.4%	7.94µM*	/	-4.3%	7.4%	-27.9%
COC(=O)c1ccc(NC(=O)c2ccccc2OCC(=O)Nc2ccc(Br)cc2)cc1	6.6%	/	/	6.9%	-3.1%	/
Oc1ccc(-c2csc(Nc3ncccn3)n2)cc1O	?	?	?	-26.7%	31.6µM*	1.1%
Cc1ccc2nc(CSc3nnc(Nc4ccccc4F)s3)cc(=O)n2c1	2.6%	22.4µM*	-5.4%	-12.0%	?	-31.5%
COc1ccc(C(=O)Nc2cccc(S(C)(=O)=O)c2)cc1OC	6.2%	3.2%	-9.9%[57.1 µM]	4.0%	92.0%	-20.7%
CC1CCC/C(=N\Nc2ccc(Cl)c(C(=O)O)c2)C1 (stereo not drawn)	-20.9%	31.6µM*	?	?	?	8.91µM*
CCCC(CCC)C(=O)NC1CC(=O)N(c2ccc3c(c2)OCCO3)C1 (stereo not drawn)	-7.6%	31.8%	/	-6.3%[60.1 µM]	21.5%	-0.8%
